Screening data (PubChem BioAssay)
A selection: hits, their analogues and other compounds. The true share with any hit is near 2.7%.
aDG glyco up – activators of alpha-DG glycosylation, primary screen, uHTS, Pro5-aDG cells, AlphaScreen. alpha-DG glycosylation AlphaScreen (IIH6); 0% Pro5, 100% B10-LARGE cell signal. activation, % at 10 µM. 360,000 compounds, 0.22% hits;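 active = activation of at least 8% versus controls, or a plate z-score of at least 8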;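 note: Pro5 are CHO cells carrying HIG-tagged alpha-DG that lacks glycosylation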
NadD block – inhibitors of S. aureus NadD, primary screen, biochemical, colorimetric, uHTS; Nicotinate-nucleotide adenylyltransferase NadD (Staphylococcus aureus N315); purified NadD enzyme, colorimetric absorbance read-out; inhibition, % at 20 µM; 360,000 compounds, 0.78% hits; AID 602399, 2012; in the data active = inhibition above about 26%
H9c2 TAG inh – inhibitors of triacylglycerol accumulation, primary screen, cell-based, uHTS, fluorescence, H9c2; H9c2 cells, Nile Red lipid (TAG) fluorescence; cells loaded with 200 µM oleic acid; inhibition, % at 12.5 µM; 230,000 compounds, 0.66% hits;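 active = pattern-corrected inhibition of lipid staining of at least 50% with the nuclear-stain viability signal not falling by more than 50%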
MPTP inh – mitochondrial permeability transition pore inhibitors, primary screen, biochemical, isolated mouse mitochondria, absorbance | Ca2+ swelling absorbance, 30 min | inhibition, % at 10 µM | 360,000 compounds, 1.4% hits | AID 602449, 2012;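 active = inhibition of 50% or more, scaled per plate between neutral and stimulator controls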
NadD conf – inhibitors of S. aureus NadD, confirmation, biochemical, colorimetric, single concentration; purified S. aureus NadD, colorimetric enzyme assay; shares compounds with NadD block; 2,000 compounds, 13% hits; inhibition, % at 20 µM; in the data active = inhibition mostly above about 42%, no sharp cut-off; inactive = mostly below about 42%
Of the large screens only hits and unclear results are named; the others gave an inactive call (follow-up assays come after a bar, where shown); ! = not confirmed by another sample.

CCOC(=O)C1(Cc2cccc(OC)c2)CCN(Cc2cccc(O)c2)CC1	none
N#CCCN(CCC#N)S(=O)(=O)c1ccc(C(=O)Nc2nc(-c3ccccc3)c(C(=O)c3ccccc3)s2)cc1	NadD block 36 | NadD conf inactive
Cc1ccc(OCC(=O)Nc2nnc(S(=O)(=O)N3CCC(C)CC3)s2)cc1	NadD block 26 (no result: H9c2 TAG inh) | NadD conf inactive
CN(C)c1ccc(C(=O)N/N=C/c2ccccn2)cc1	none
CC(C)c1ccc(/C=N/NC(=O)c2nnn(-c3nonc3N)c2CSC2=NCCS2)cc1	NadD block 31.8 (no result: H9c2 TAG inh) | NadD conf inactive
COc1ccc(/C=N/NC(=O)c2ccc(CN3c4cccc5cccc(c45)S3(=O)=O)cc2)cc1	NadD block 31.4 (no result: H9c2 TAG inh) | NadD conf inactive
Cc1cccc(CN2CCN(C3CN(Cc4cn(Cc5ccc(F)cc5)nn4)S(=O)(=O)C3)CC2)c1 (configuration not stated)	none (no result: H9c2 TAG inh)
CCOC(=O)[C@]12CCCC=C1N(Cc1ccc(Cl)cc1Cl)C(=O)[C@H](CC(=O)NCC13CC4CC(CC(C4)C1)C3)C2	none (no result: H9c2 TAG inh)
Cc1ccc(-c2nn(-c3ccccc3)cc2/C=N/n2c(-c3ccncc3)n[nH]c2=S)cc1	NadD block 38.7 | NadD conf inactive
COc1ccc(NC(=O)Cn2c(=O)oc3cc(S(=O)(=O)N4CCCC4)ccc32)cc1	none
O=C(Nc1ccc(Cl)cc1)[C@@H]1[C@@H]2C(=O)N(c3ccc(Cl)cc3)C(=O)[C@@H]2[C@H]2C=CC=NN21	NadD block 37 | NadD conf inactive
O=C(/C=C/c1cccs1)Nc1ccncc1	none (no result: H9c2 TAG inh)
CC(Sc1nnc(NC2CCCCC2)s1)C(=O)Nc1ccc2c(c1)C(=O)c1ccccc1C2=O (configuration not stated)	NadD block 38 (no result: H9c2 TAG inh)
CC(=O)Nc1c(C(=O)NCc2ccccc2)nnn1Cc1ccccc1	none
Cc1ccc(S(=O)(=O)/N=C2\C=C(NS(=O)(=O)c3ccccc3)C(=O)c3ccccc32)c(C)c1	NadD block 32
CN(CC(=O)Nc1ccc(F)c(F)c1F)C(=O)C1CCN(C(=O)Nc2ccccc2)CC1	none
COc1ccc([C@@H]2CC(=O)[C@@H]3CN(S(=O)(=O)c4ccc(Cl)cc4)[C@H](c4ccc(C)cc4)C[C@@H]3N2S(=O)(=O)c2ccccc2)cc1	NadD block 30 (no result: H9c2 TAG inh) | NadD conf inactive
C/C(=C\c1ccc2c(c1)OCO2)C1Nc2cccc3cccc(c23)N1	NadD block 32.6
CC(C)OCCCn1c(=N)c(C(N)=S)cc2c(=O)n3ccccc3nc21	NadD block 26 | NadD conf inactive
CCCCCCCCCCC(C(=O)O)C1(C(=O)O)CCC(=O)O1 (configuration not stated)	none (no result: H9c2 TAG inh)
O=C(NNS(=O)(=O)c1ccc2ccccc2c1)c1cc(-c2ccccn2)nc2ccccc12	NadD block 45 | NadD conf 49
Oc1ccccc1C=NNC(=S)NC1CC2C=CC1C2 (configuration not stated)	none
CCc1nc2ccc(C(=O)NCCC(C)C)cn2c1N(CC)CCOC	none
CCOC(=O)Nc1ccc2c(CN3CCN(S(=O)(=O)c4ccc(C(C)C)cc4)CC3)cc(=O)oc2c1	NadD block 49.8 | NadD conf inactive
O=C(Nc1ccc(S(=O)(=O)Nc2nccs2)cc1)c1cc(-c2ccccc2)nc2ccccc12	NadD block 46 (no result: H9c2 TAG inh) | NadD conf 50
O=C(c1ccc(S(=O)(=O)Cc2ccccc2F)c([N+](=O)[O-])c1)N1CCCC1	none
CCOc1ccc(-c2cc(C(=O)N/N=C(\C)c3cccnc3)c3ccccc3n2)c(OCC)c1	none
NNC(=O)c1ccc(CN2C(=O)c3cccc4cccc2c34)cc1	none
CCOC(=O)C1=c2s/c(=C\c3ccncc3)c(=O)n2C(N)=C(C(=O)OC)C1c1ccncc1 (configuration not stated)	none
Nc1ccc2nc(CCCCCCc3nc4ccc(N)cc4[nH]3)[nH]c2c1	NadD block 50.0 | NadD conf inactive
CCN1CCN(Cc2ccc(NC(=O)c3cc(NC(=O)c4ccc5n[nH]nc5c4)cc(OC)c3)cc2C(F)(F)F)CC1	none
CCCCC(=O)Nc1nc(C)c(-c2csc(Nc3cc(Cl)ccc3OC)n2)s1	NadD block 33.6 (no result: H9c2 TAG inh) | NadD conf inactive
CCN(C[C@H]1N[C@@](CC)(C(=O)OC)[C@H]2C(=O)N(Cc3ccccc3)C(=O)[C@@H]12)C(=O)C1CCCCC1	none
COc1ccc(NC(=O)CSc2nc3nc(-c4cccs4)cc(C(F)(F)F)c3c(=O)[nH]2)c(OC)c1	NadD block 40 (no result: H9c2 TAG inh) | NadD conf 60
COc1cc(C2Nc3cccc4cccc(c34)N2)ccc1OC(C)=O	NadD block 46.6
NC(CSC1(c2ccc(Cl)cc2)c2ccccc2-c2ccccc21)C(=O)O (configuration not stated)	NadD block 41 | NadD conf 57
O=C(CCCCn1c(=S)[nH]c2ccsc2c1=O)NCc1ccc2c(c1)OCO2	NadD block 29.9 | NadD conf inactive
O=C(Cc1c(F)cccc1Cl)Nc1cccc(S(=O)(=O)NC2=NCCCCC2)c1	none
N#Cc1ccc(-c2cccs2)nc1SCc1cccnc1	H9c2 TAG inh 53.3
NC(c1csc(Nc2ccccn2)n1)c1ccccc1Cl (configuration not stated)	none
Oc1ccc2ccccc2c1-c1sc(Nc2ccccc2)n[n+]1-c1ccc(F)cc1	none (no result: H9c2 TAG inh)
O=C(c1cc(COc2cccc(C(F)(F)F)c2)on1)N1CCC(c2ccccc2)CC1	none
Cc1ccc(S(=O)(=O)Nc2cc(C(C)C)c(O)cc2C)cc1	none (no result: H9c2 TAG inh)
CC(C)(C)C(=O)Cn1c(=N)n(Cc2ccccc2)c2ccccc21	none
Nc1ccccc1C(=O)NNC(=O)C(=O)/C=C(\O)c1ccccc1	NadD block 71.5 | NadD conf 73.5
Cc1cc(C)cc(-n2c3nc4ccccc4nc3c3c(=O)n(Cc4ccco4)cnc32)c1	NadD block 33 | NadD conf inactive
Cc1cc(C)n2nc(C(=O)N/N=C/c3c4ccccc4cc4ccccc34)nc2n1	NadD block 29 (no result: H9c2 TAG inh) | NadD conf inactive
CCCc1c(C(=O)N/N=C/c2ccc(OCc3ccccc3)c(OC)c2)nnn1-c1nonc1N	NadD block 34.7 (no result: H9c2 TAG inh) | NadD conf inactive
Cc1cc(Br)cc2c(C(=O)Nc3c(C)n(C)n(-c4ccccc4)c3=O)cc(-c3cccs3)nc12	NadD block 30 (no result: H9c2 TAG inh) | NadD conf inactive
Cc1ccc(NC(=O)c2ccc([N+](=O)[O-])o2)c(C)c1	none
Oc1cc(NCCN2CCOCC2)cc2cccnc12	H9c2 TAG inh 73.7
CC(/C=C(\NC(=O)c1ccccc1)C(=O)N=Nc1c(O)[nH]c2ccc(C)cc12)=C\c1ccccc1	NadD block 38.6
CC(=O)Oc1ccc(C(=O)[C@H]2[C@H]3C(=O)N(c4ccc5ccccc5c4)C(=O)[C@H]3[C@@H]3C=CC=NN32)cc1	NadD block 40 (no result: H9c2 TAG inh) | NadD conf inactive
CCCCCCC(=O)Nc1nc(C)c(-c2csc(Nc3cc(Cl)ccc3C)n2)s1	NadD block 39.0 | NadD conf inactive
Cc1ccc(-c2nc3c4ccccc4ccn3c2Cc2ccccc2C(F)(F)F)cc1	NadD block 31 (no result: H9c2 TAG inh) | NadD conf inactive
CCN1CCN(Cc2ccc(NC(=O)c3ccc(C)c(NC(=O)C4=NN(c5ccccc5)C(=O)C4)c3)cc2C(F)(F)F)CC1	NadD block 40!
CCc1ccc(N2CC(C(=O)N3CCN(c4ccccn4)CC3)CC2=O)cc1 (configuration not stated)	none
O=C(COc1ccc(-c2ccccc2)cc1)N/N=C/c1cc(O)ccc1Br	NadD block 31 (no result: H9c2 TAG inh) | NadD conf inactive
Cn1nc(C(F)(F)F)c(-c2ccc(Br)cc2)c1NC(=O)c1ccco1	none
CCc1ccc(C2CC(=O)N3CN(c4ccccc4)CSC3=C2C#N)cc1 (configuration not stated)	NadD block 64 | NadD conf inactive
Cc1cccc(C)c1NC(=O)CN(C)C(=O)C1CC1C (configuration not stated)	none
COc1ccc(S(=O)(=O)N(C)C)cc1NC(=O)CSC(C)C(=O)Nc1cc(C)on1 (configuration not stated)	none
C(=N\Nc1nc2ccccc2[nH]1)/c1cccc2cccnc12	H9c2 TAG inh 67
Cc1ccc2[nH]c(O)c(N=NC(N)=S)c2c1	none
N#C/C(=C\c1ccc2c(c1)OCCO2)C(=O)Nc1ccc(C(=O)O)cc1	none (no result: H9c2 TAG inh)
CCC(CO)Oc1cc(NCc2ccc(C(C)(C)C)cc2)c2ncn(C(C)C)c2c1 (configuration not stated)	aDG glyco up 5.2
